In PubChem BioAssay AID624138 (Broad Institute, 2012) one finds outcome data, which are given here for 70 compounds.

The campaign covered roughly 17,000 compounds. About 35 (0.2%) were called active.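 How the source made its calls: active means compounds whose four printed spots each show fluorescence over background unusually high for their array block, chance value under 7%; inactive means the rest.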 This excerpt belongs to a sample that is enriched for actives.

The assay deals with Signal transducer and activator of transcription 3 (Homo sapiens) (UniProt P40763). Put plainly: STAT3 binders, primary screen, biochemical, small molecule microarray, single point, set 2 (AID 624138). The conditions noted are these: His-STAT3 binding, anti-His fluorescence.
Chain of Signal transducer and activator of transcription 3 (Homo sapiens) (P40763 whole entry, looked up): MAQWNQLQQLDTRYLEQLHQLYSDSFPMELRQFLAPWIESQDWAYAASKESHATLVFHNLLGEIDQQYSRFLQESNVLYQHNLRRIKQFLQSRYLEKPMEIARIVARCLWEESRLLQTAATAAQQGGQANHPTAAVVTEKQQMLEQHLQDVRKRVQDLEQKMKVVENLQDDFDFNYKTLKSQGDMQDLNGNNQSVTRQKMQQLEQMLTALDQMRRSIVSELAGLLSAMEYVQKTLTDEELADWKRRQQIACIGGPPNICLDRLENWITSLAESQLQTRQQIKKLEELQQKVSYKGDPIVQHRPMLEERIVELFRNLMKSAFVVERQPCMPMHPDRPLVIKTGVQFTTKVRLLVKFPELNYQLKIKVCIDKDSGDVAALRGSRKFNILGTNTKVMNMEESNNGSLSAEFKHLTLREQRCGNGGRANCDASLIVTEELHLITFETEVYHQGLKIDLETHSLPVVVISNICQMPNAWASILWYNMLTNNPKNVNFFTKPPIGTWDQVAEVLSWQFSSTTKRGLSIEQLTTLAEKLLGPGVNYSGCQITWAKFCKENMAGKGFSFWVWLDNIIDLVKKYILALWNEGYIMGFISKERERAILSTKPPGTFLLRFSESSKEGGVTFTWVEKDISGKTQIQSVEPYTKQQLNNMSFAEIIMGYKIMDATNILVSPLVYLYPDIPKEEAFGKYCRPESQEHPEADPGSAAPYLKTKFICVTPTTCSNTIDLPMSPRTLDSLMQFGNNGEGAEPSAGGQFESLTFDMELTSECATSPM
In the case of `O=C(NCc1ccccc1)C1=C[C@H](C2CC2)C[C@H](OCc2ccc(CO)cc2)O1`, the compound was called inactive.
Consider `CCOC(=O)c1ccc(COC(=O)c2cc(=O)[nH]c3ccccc23)o1`, for which the result was inactive.
The entry for `O=C(O)CCC(=O)Nc1ccc(-c2nc3ccccc3o2)cc1` is “inactive”.
As to `COCCCNC(=O)C(=O)c1cn(C)c2ccccc12`, the result was inactive.
Next, `CCN(CCCCOC(=O)c1ccc(OC)c(OC)c1)C(C)Cc1ccc(OC)cc1` (stereo not given): “inactive”.
The entry for `CC(C)(C)c1ccc(OCC(=O)Nc2cccc(NC(=O)c3ccccc3)c2)cc1` is “inactive”.
The entry for `OC(CCCN1CCN(c2ncc(F)cn2)CC1)c1ccc(F)cc1` (stereo not given) is “inactive”; for `C=C1CCCC(C)(C(=O)OC)C1CC/C(C)=C/CCC1=CC(=O)OC1` (stereo not given) it is “inactive”; for `COC(=O)CCCCCCC(=O)Nc1ccc(C2OC(CSc3nc(-c4ccccc4)c(-c4ccccc4)o3)CC(c3ccc([N+](=O)[O-])cc3)O2)cc1` (stereo not given) it is “inactive”.
Regarding `CC(=O)OC[C@H]1O[C@@H](Oc2c(-c3ccc(O)c(O)c3)oc3cc(O)cc(O)c3c2=O)[C@H](O)[C@@H](O)[C@@H]1O`, the outcome was inactive.
Next, `C[C@@H]1CCCCO[C@@H](CN(C)C)[C@@H](C)CN([C@H](C)CO)C(=O)c2cc(NC(=O)c3ccncc3)ccc2O1`: “inactive”; `CO[C@H]1C(=O)c2c(O)c(CC=C(C)C)c(O)c(CC=C(C)C)c2O[C@@H]1c1ccc(O)cc1`: “inactive”.
With `O=C(Nc1cccc(OCC(=O)N2CCOCC2)c1)C1CCCCC1`, the call was inactive.
In the case of `C[C@H](CO)N1C[C@H](C)[C@H](CN(C)S(=O)(=O)c2ccc(F)cc2)Oc2ncc(-c3ccc(F)cc3)cc2C1=O`, the result was inactive.
The entry for `Cc1noc(C)c1NC(=O)N(C)C[C@@H]1Oc2ccc(NC(=O)Nc3ccc4c(c3)OCO4)cc2CC(=O)N([C@H](C)CO)C[C@H]1C` is “inactive”; for `CCOC(=O)c1sc(NC(=S)Nc2ccc3c(c2)OCCO3)c(C(=O)OCC)c1C` it is “inactive”.
Regarding `C[C@@H]1CN([C@@H](C)CO)C(=O)c2cc(NC(=O)Nc3cccc4ccccc34)ccc2O[C@@H]1CN(C)C(=O)NC1CCCCC1`, the call was inactive.
Consider `CNC[C@@H]1Oc2ccc(NC(=O)CCC(F)(F)F)cc2C(=O)N([C@@H](C)CO)C[C@@H]1C`, for which the result was inactive.
For the compound `O=C(NCc1ccco1)c1nc2ncccn2n1`, the outcome was inactive.
As to `Cc1noc(C)c1NC(=O)Nc1ccc2c(c1)CC(=O)N([C@H](C)CO)C[C@H](C)[C@H](CN(C)C(=O)NC(C)C)O2`, the compound was called inactive.
Next, `C[C@@H]1CN([C@H](C)CO)C(=O)c2cc(NC(=O)Nc3ccc4c(c3)OCO4)ccc2O[C@@H]1CN(C)Cc1ccc(C(F)(F)F)cc1`: “inactive”; `CCO[C@@H]1OC(C(=O)N2CCOCC2)=C[C@H](C)[C@H]1CCCO`: “inactive”.
On to `CC(C)(C)[C@H]1C=C(C(=O)NCc2ccccc2)O[C@@H](OCc2ccc(CO)cc2)C1`, for which the call was inactive.
Regarding `C[C@H](CO)N1C[C@H](C)[C@H](CN(C)Cc2ccc(C(=O)O)cc2)Oc2c(NC(=O)C3CCOCC3)cccc2C1=O`, the outcome was inactive.
With `Cc1noc(C)c1NC(=O)Nc1cccc2c1O[C@H](CN(C)C(=O)Nc1c(C)noc1C)[C@@H](C)CN([C@@H](C)CO)C2=O`, the compound was called inactive.
Next, `OC[C@H]1O[C@@H](OCc2ccccc2)[C@H](O[C@@H]2OC[C@](O)(CO)[C@H]2O)[C@@H](O)[C@@H]1O`: “inactive”; `CC1(C)CC[C@@]2(C(=O)O)C(C1)C1=CCC3[C@@]4(C)CC[C@H](O)C(C)(C)C4CC[C@@]3(C)[C@]1(C)C[C@H]2O` (stereo not given in full): “inactive”; `CC(C)NC(=O)Nc1ccc2c(c1)CC(=O)N([C@@H](C)CO)C[C@@H](C)[C@H](CN(C)Cc1ccc(C(F)(F)F)cc1)O2`: “inactive”.
Regarding `C[C@@H]1CN([C@H](C)CO)C(=O)c2cc(NC(=O)Nc3ccccc3)ccc2O[C@@H](C)CCCCO[C@@H]1CN(C)Cc1ccncc1`, the compound was called inactive.
The entry for `COc1ccc(C#Cc2ccc3c(c2)[C@]2(C(=O)N3)[C@H](c3ccccc3OCCO)N3[C@H](c4ccccc4)[C@H](c4ccccc4)OC(=O)[C@H]3[C@@H]2C(=O)N2CCCCCCC2)cc1` is “inactive”; for `C[C@@H]1CN([C@H](C)CO)C(=O)CCCn2nncc2CO[C@@H]1CN(C)C` it is “inactive”.
Turning to `C[C@H]1CN([C@@H](C)CO)C(=O)c2cc(NC(=O)Nc3ccccc3)ccc2O[C@@H]1CN(C)C(=O)Nc1ccccc1`, the compound was called inactive.
Regarding `C=C1CCC(C)C(C)(CCC2=CC(OC)OC2=O)C/C=C\C=C\1C(=O)O` (stereo not given), the compound was classed as inactive.
The entry for `COC(=O)c1c(NC(=O)c2cc(-c3ccccn3)nc3ccc(Br)cc23)sc(C(=O)N(C)C)c1C` is “inactive”; for `C[C@H]1CCCCO[C@H](CN(C)Cc2ccccc2)[C@@H](C)CN([C@@H](C)CO)C(=O)c2cc(NS(C)(=O)=O)ccc2O1` it is “inactive”; for `O=C1C[C@@](C(=O)NCC(F)(F)F)(c2ccc([N+](=O)[O-])cc2)[C@@H](c2ccc(CO)cc2I)N1C1CCCCC1` it is “inactive”.
Turning to `C[C@@H]1CCCCO[C@H](CN(C)C(=O)Nc2ccccc2)[C@H](C)CN([C@H](C)CO)C(=O)c2cc(N(C)C)ccc2O1`, the compound was classed as inactive.
For `COc1ccc(S(=O)(=O)N(C)C[C@H]2Oc3c(NC(=O)NC4CCCCC4)cccc3C(=O)N([C@@H](C)CO)C[C@@H]2C)cc1`, the result was inactive.
Regarding `CC(C)NC(=O)N(C)C[C@H]1OCCCC[C@@H](C)Oc2ccc(NC(=O)Nc3cccc4ccccc34)cc2C(=O)N([C@H](C)CO)C[C@@H]1C`, the compound was called inactive.
Next, `C=CCn1c(SCc2nc3ccccc3[nH]2)nnc1-c1ccccc1`: “inactive”; `C[C@@H]1CN([C@H](C)CO)C(=O)Cc2cc(NC(=O)CCCN(C)C)ccc2O[C@@H]1CN(C)S(=O)(=O)c1cccs1`: “inactive”; `O=C(c1cc2ccccc2oc1=O)N(Cc1ccc(F)cc1)Cc1ccco1`: “inactive”.
The entry for `C=CCNC(=O)[C@H]1[C@@H]2C(=O)O[C@@H](c3ccccc3)[C@@H](c3ccccc3)N2[C@@H](c2ccccc2OCCO)[C@]12C(=O)N(C(=O)OCCOC)c1ccc(C#Cc3ccc(OC)cc3)cc12` is “inactive”.
Next, `C[C@H]1CN([C@@H](C)CO)C(=O)c2cc(NS(=O)(=O)c3cn(C)cn3)ccc2O[C@H]1CN(C)CC1CCCCC1`: “inactive”; `Cc1noc(C)c1NC(=O)Nc1ccc2c(c1)C(=O)N([C@@H](C)CO)C[C@@H](C)[C@H](CN(C)C)O2`: “inactive”.
As to `COc1ccc(S(=O)(=O)Nc2ccc3c(c2)C(=O)N([C@H](C)CO)C[C@H](C)[C@@H](CN(C)S(C)(=O)=O)OCCCC[C@@H](C)O3)cc1`, the compound was called inactive.
Turning to `C[C@H]1CN([C@@H](C)CO)C(=O)Cc2cc(NC(=O)C3CC3)ccc2O[C@@H]1CN(C)S(=O)(=O)c1cccs1`, the compound was classed as inactive.
Consider `C[C@@H]1CN([C@H](C)CO)C(=O)c2cc(NS(=O)(=O)c3ccccc3)ccc2O[C@@H](C)CCCCO[C@@H]1CN(C)C(=O)CCC(F)(F)F`, for which the result was inactive.
Next, `Cc1cccc(-n2c(SCC(N)=O)nnc2-c2ccncc2)c1C`: “inactive”; `C[C@@H]1CN([C@H](C)CO)C(=O)CCCn2cc(nn2)CO[C@H]1CN(C)S(=O)(=O)c1ccc(Oc2ccccc2)nc1`: “inactive”.
The entry for `COCCCNC(=O)[C@@]1(Cc2ccccc2)COC(c2ccc(OCCCO)cc2)=N1` is “inactive”.
For `COc1ccc(-c2oc3cc(OC)ccc3c2C(=O)c2ccc(C#N)cc2)cc1`, the compound was classed as inactive.
`Cc1ccc(-c2cc(C(F)(F)F)n3nc(C(=O)NCCN4CCOCC4)c(Cl)c3n2)cc1`: the result was inactive.
Next, `O=[N+]([O-])c1ccccc1/C=C/CN1CCC(O)CC1`: “inactive”; `Cc1ccc(N(C(=O)COc2ccccc2[N+](=O)[O-])C2C=CS(=O)(=O)C2)cc1` (stereo not given): “inactive”; `C[C@@H]1CN([C@@H](C)CO)C(=O)c2cc(NC(=O)Nc3ccc4c(c3)OCO4)ccc2O[C@@H]1CN(C)C(=O)Nc1ccc2c(c1)OCO2`: “inactive”.
Next, `CC(C)NC(=O)Nc1ccc2c(c1)C(=O)N([C@H](C)CO)C[C@H](C)[C@@H](CN(C)C(=O)CCCN(C)C)OCCCC[C@@H](C)O2`: “inactive”; `COc1ccc(NC(=O)Nc2nn(Cc3ccc(Cl)cc3Cl)cc2Br)cc1OC`: “inactive”; `C[C@H]1CN([C@@H](C)CO)C(=O)CCCn2nncc2CO[C@H]1CN(C)Cc1ccccc1`: “inactive”.
The entry for `Cc1ccc(S(=O)(=O)N(C)C[C@H]2Oc3ccc(NC(=O)CCC(F)(F)F)cc3C(=O)N([C@@H](C)CO)C[C@H]2C)cc1` is “inactive”.
Take `Cc1ccc(C(=O)C2C(=O)C(=O)N(Cc3cccnc3)C2c2ccc(Cl)c(Cl)c2)o1` (stereo not given): the call was inactive.
As for `Cc1noc(C)c1S(=O)(=O)Nc1ccc2c(c1)C(=O)N([C@H](C)CO)C[C@H](C)[C@H](CN(C)C(=O)CCC(F)(F)F)OCCCC[C@H](C)O2`, the compound was called inactive.
Consider `CC(C)C(NS(=O)(=O)c1ccc(-c2ccc(Br)cc2)cc1)C(=O)O` (stereo not given), for which the outcome was inactive.
Next, `C[C@H]1CN([C@@H](C)CO)C(=O)Cc2cc(NC(=O)Nc3cccc4ccccc34)ccc2O[C@H]1CN(C)CC1CC1`: “inactive”; `COc1ccc(S(=O)(=O)Nc2ccc3c(c2)C(=O)N([C@H](C)CO)C[C@@H](C)[C@@H](CN(C)Cc2ccccc2)O3)cc1`: “inactive”; `COc1ccc(CN(C)C[C@H]2Oc3c(NC(=O)c4ccncc4)cccc3C(=O)N([C@H](C)CO)C[C@@H]2C)cc1`: “inactive”.
The entry for `CNC[C@@H]1Oc2c(NC(=O)C3CCOCC3)cccc2C(=O)N([C@@H](C)CO)C[C@H]1C` is “inactive”; for `O=C(C1=C[C@H](C2CC2)C[C@H](OCc2ccc(CO)cc2)O1)N1CCN(Cc2ccccc2)CC1` it is “inactive”.
Turning to `Cc1cc(OCC(=O)Nc2ccccc2C(N)=O)cc(C)c1Br`, the compound was classed as inactive.
Next, `COc1ccc(-c2cnc3c(-c4ccsc4)cnn3c2)cc1`: “inactive”.
